# High-throughput results as filed in PubChem BioAssay.
# The full list was thinned out, with hits kept by preference.
# ST2 IL33 inh – IL1RL1 inhibition; Q01638; AlphaLISA ST2-Fc/biotin-IL-33 interaction, 1 h; inhibition, % for hits at 17 µM; 78,000 tested, 2.3% active; AID 1259354; in the data active = inhibition above about 30%
# Target sequence (Q01638 whole entry, looked up): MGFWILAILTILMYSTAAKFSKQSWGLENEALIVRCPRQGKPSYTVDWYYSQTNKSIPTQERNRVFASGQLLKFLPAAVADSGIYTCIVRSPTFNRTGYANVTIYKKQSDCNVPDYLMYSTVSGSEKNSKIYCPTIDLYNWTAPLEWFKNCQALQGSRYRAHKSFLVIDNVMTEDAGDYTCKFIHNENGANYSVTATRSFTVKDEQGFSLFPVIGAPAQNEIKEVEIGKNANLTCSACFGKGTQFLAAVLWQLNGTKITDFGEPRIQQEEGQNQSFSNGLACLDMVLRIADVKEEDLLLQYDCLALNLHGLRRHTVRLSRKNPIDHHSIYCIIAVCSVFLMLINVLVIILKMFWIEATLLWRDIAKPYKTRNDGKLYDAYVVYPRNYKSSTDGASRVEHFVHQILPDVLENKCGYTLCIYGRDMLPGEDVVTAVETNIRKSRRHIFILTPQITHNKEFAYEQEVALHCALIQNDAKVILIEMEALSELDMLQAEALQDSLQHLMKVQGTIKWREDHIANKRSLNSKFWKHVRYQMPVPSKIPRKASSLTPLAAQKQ
# * hit, by the source's call; i = inactive.
SMILES,ST2 IL33 inh
Cc1[nH]c2ccccc2c1C=C1C(=O)OC2(CCCCC2)OC1=O,48.0%*
O=C(CN1C(=O)/C(=C/c2ccccc2F)Sc2ccccc21)NCCN1CCOCC1,i
COc1cccc(NC(=O)N[C@H]2[C@H](O)[C@@H](N3CCCC3)[C@@H]3OC[C@H]2O3)c1,47.0%*
COc1cccc(NC(=O)C2Cc3ccccc3C(=O)O2)c1 (stereo not drawn),i
Cc1cc(CC(C)NC(=O)/C=C/c2ccccc2)n[nH]1 (stereo not drawn),i
O=C(CN1C(=O)/C(=C/c2ccccc2F)Sc2ccccc21)N1CCCCC1,39.0%*
Cc1cccn2c(=O)c3cc(C(=O)NCc4cccnc4)c(=N)n(CCCn4ccnc4)c3nc12,i
CC(NC(=O)CSc1cc(=O)n(C)c2ccccc12)c1ccc2c(c1)OCCO2 (stereo not drawn),i
O=S(=O)(Nc1ccc(F)c(Cl)c1)c1cccs1,i
COc1ccc(C2CC(=O)C3=C(C2)OC(N)=C(C#N)C3c2ccc(Cl)cc2)cc1OC (stereo not drawn),i
CC(C)(C)c1ccc(OCC(O)CN2CCN(Cc3ccc4c(c3)OCO4)CC2)cc1 (stereo not drawn),i
O=[N+]([O-])C1=C(Nc2ccccc2)CS(=O)(=O)C1,i
COc1cc2c(cc1OC)C(c1ccc(Cl)cc1)OC1=C2C(=O)c2ccccc21 (stereo not drawn),47.0%*
Clc1ccccc1Nc1cccc2nccnc12,39.0%*
COc1cccc(N2C(=O)Nc3ccccc3C2(O)C(=O)NC2CCCCCCC2)c1 (stereo not drawn),i
CCSCCOC(=O)C1=C(C)NC2=C(C(=O)C(C(=O)OC)C(C)C2)C1c1ccc(C)s1 (stereo not drawn),i
COc1cc(-c2[nH]nc3c2C(c2ccccc2Cl)C(C#N)=C(N)O3)cc(OC)c1OC (stereo not drawn),i
NC(=O)c1ccc(NS(=O)(=O)c2cccs2)cc1,i
COc1ccc(CN2C(=Nc3ccccc3)S[C@H]3[C@@H]2[C@@H](O)[C@H](O)C[C@@H]3C(N)=O)cc1,i
COc1cc(/C=C2\Sc3ccccc3C2=O)cc([N+](=O)[O-])c1O,30.0%*
Nc1ncnc(N2CCN(c3ccccc3Cl)CC2)c1[N+](=O)[O-],i
c1cc2c(-c3ccc(NC4CCCC4)nn3)cc(NC3CCNCC3)nc2[nH]1,40.0%*
COC(=O)[C@@H](Cc1cccnc1)NC(=O)[C@H]1CN(S(=O)(=O)c2ccccc2)CCN1S(=O)(=O)c1ccccc1,i
CC(=O)Nc1ccc(S(=O)(=O)Nc2ccc(CSc3ccccc3)cc2C)cc1,i
O=C(Nc1cccc(C(F)(F)F)c1)N[C@H]1[C@H](O)[C@@H](N2CCCCC2)[C@@H]2OC[C@H]1O2,i
SMILES,ST2 IL33 inh
COc1ccccc1C1CC(c2ccc(Br)cc2)=NN1S(=O)(=O)c1ccccc1 (stereo not drawn),i
N#Cc1ccc(Oc2ccc(C(=O)c3ccccc3)cc2)cc1C#N,i
CSc1cccc(NS(=O)(=O)c2cccc3cccnc23)c1,i
C=C1C[C@H](O)[C@@H](O)[C@@]2(C)C1[C@@H](O)[C@H]1OC(=O)C3[C@@H](C)[C@@H](O)[C@@H](O)C2[C@]31C (stereo partly drawn),i
O=C(NCCC1=CCCCC1)C1CCCN1S(=O)(=O)c1cccc2nsnc12 (stereo not drawn),i
O=C1NCC(=O)N2CCN(Cc3ccc(Cl)s3)CC12 (stereo not drawn),i
O=C(N[C@H]1C[C@H]2C(=O)NC[C@@H](CCC(=O)N3CCN(c4ccccc4)CC3)N2C1)C1CC1,i
CNC(=O)Cc1ccc(-n2ccnc2)cc1,i
COc1cc(C2C(C#N)=C(N)OC3=C2C(=O)CC(c2ccccc2)C3)ccc1OCc1ccccc1 (stereo not drawn),37.0%*
CCN1C(=O)N(CCCc2cccnc2)C(=O)C12CCN(Cc1cnc(-c3ccccc3)s1)CC2,i
CCN1CCN(Cc2ccc(N(CC)CC)cc2)CC1,58.0%*
COc1ccc2cc3cc(C(=O)Nc4cc(Cl)ccc4OC)oc3nc2c1,i
COc1ccc(NC(=O)CN2CCN(Cc3ccc4c(c3)OCO4)CC2)cc1,i
O=C(O)CCC(C(=O)O)N1C(=O)c2ccccc2C1=O (stereo not drawn),i
O=[N+]([O-])c1ccc(Sc2c(-c3ccccc3)nc3sccn23)cc1,32.0%*
COc1cc(O)c2c(=O)c(OC)c(-c3cc(O)c(OC)c(OC)c3)oc2c1,94.0%*
CN(Cc1cccnc1)C(Cc1ccccc1)C1CCN(C(=O)C23CC4CC(CC(C4)C2)C3)CC1 (stereo not drawn),32.0%*
OC[C@H]1CCN(Cc2cccc(-c3ccccn3)c2)C[C@@H]1O,i
O=C(O)c1c(NC(=O)c2cccc3ccccc23)sc2c1CCCC2,i
CCOc1ccc(N=C(c2cccc([N+](=O)[O-])c2)N2CCOCC2)cc1,i
NS(=O)(=O)c1ccc(N2C(=O)C=CC2=O)cc1,i
COc1ccc(Cc2nc3cc(C)c(C)cc3n(C)c2=O)cc1Br,i
NCCc1cccc(-c2cc(NCc3ccccn3)nc3[nH]ccc23)c1,35.0%*
CCCN1CCN(CCCNC(=O)c2cc3cc4ccc(OC)cc4nc3o2)CC1,i
CCc1ccc(-c2nc(CN3CCC(C(=O)NCC4CCCO4)CC3)c(C)o2)cc1 (stereo not drawn),i
SMILES,ST2 IL33 inh
COc1cc(NC(=O)c2ccccc2)c(OC)cc1NC(=O)CCCOc1ccccc1,i
CC1(C)CC(NC2CC(C)(C)NC(C)(C)C2)CC(C)(C)N1,i
CC(C)(C)C1CCc2c(sc(NC(=O)c3ccccc3Cl)c2C(=O)NCCO)C1 (stereo not drawn),i
COC(=O)c1c(C)oc2cc(Br)c(OC(=O)c3ccccc3C)cc12,i
Cc1cc(C)c([N+](=O)[O-])cc1NC(=O)c1cc2c(C)nn(-c3ccccc3)c2s1,i
Cc1ccc2c(C)c(C(=O)N3CCCCC3CCc3ccccn3)oc2c1C (stereo not drawn),i
CCN(C)c1ccc(/C=C2/C(=O)NN(c3ccc(Cl)c(Cl)c3)C2=O)cc1,i
O=[N+]([O-])c1ccc(-n2ccc3ccccc32)cc1,32.0%*
Cc1csc2ncc(C(=O)Nc3ccc(C(C)C)cc3)c(=O)n12,i
C=CCc1cccc(C=Nc2ccc(Br)cc2)c1O,39.0%*
NC(=O)c1cccc(CC2CCN(C(=O)COc3ccc(Cl)cc3)C2)c1 (stereo not drawn),i
CCOc1ccc(-n2c(SCc3ccccc3F)nc3c(c2=O)SCC3)cc1,i
CCN(CC)S(=O)(=O)c1ccc(C(=O)N=c2sc3ccccc3n2C)cc1,i
NC(=O)CSc1nnc2c(n1)[nH]c1ccccc12,i
Cc1ccc(C(=O)Cn2c(C)csc2=Nc2ccccc2)cc1,41.0%*
C1CCc2sc(CN(CC3CCN(C4CCCC4)CC3)CC3CCCO3)nc2C1 (stereo not drawn),i
O=[N+]([O-])c1cccc(C=Nc2ccc(-c3nc4ncccc4o3)cc2)c1O,i
Cc1nc(C(N)=O)c2c(n1)n(-c1ccc(C)c(C)c1)c(=O)n2Cc1ccccc1,i
COc1ccc(-c2nnc(-c3ccc(Cl)cc3)o2)cc1OC,i
CSc1nc2c(oc3ccc(Cl)cc32)c(=O)n1CC1CCCO1 (stereo not drawn),i
Cc1ccc(Cl)cc1NS(=O)(=O)c1cccc2nonc12,i
COc1ccc(S(=O)(=O)N2CCc3ccccc32)cc1,i
CCC(=O)OCCNc1cc(C)c2noc3c2c1C(=O)c1ccccc1-3,33.0%*
CCN1C(=O)N(CCc2ccccc2)C2(CCN(CCc3ccccc3)CC2)C1=O,33.0%*
COc1ccc(OC)c(-c2c(C#N)c(N)nc(OC)c2C#N)c1,i
CN(Cc1ccccc1)Cc1ccccc1,i
CCSc1nc2c(cc1C#N)CCCC2,i
CC(CCc1ccccc1)NC(=O)CSc1nc(-c2ccc3c(c2)OCO3)nc2cc(=O)[nH]n12 (stereo not drawn),i
CC1=NN(c2ccc(Cl)c(Cl)c2)C(=O)/C1=C/c1ccc(C)c([N+](=O)[O-])c1,i
